From PubChem BioAssay
BoNT-F LC inh: inhibitors of Botulinum neurotoxin F light chain protease; Multiplex microsphere protease cleavage assay, flow cytometry; inhibition, % at 10 µM; 360,000 tested, 0.22% active; in the data active = inhibition above about 35%, passing the limit was not always enough; inconclusive = no clear call, values can overlap the other calls; note: plate controls were buffer without enzyme for full effect and enzyme alone for no effect
Anthrax LF prot: anthrax lethal factor protease inhibition; P15917; multiplex microsphere protease cleavage assay, LF; inhibition, % at 10 µM; 360,000 tested, 0.12% active; AID 588501; note: plate controls were buffer without enzyme for full effect and enzyme alone for no effect
Target sequence (P15917 whole entry, looked up): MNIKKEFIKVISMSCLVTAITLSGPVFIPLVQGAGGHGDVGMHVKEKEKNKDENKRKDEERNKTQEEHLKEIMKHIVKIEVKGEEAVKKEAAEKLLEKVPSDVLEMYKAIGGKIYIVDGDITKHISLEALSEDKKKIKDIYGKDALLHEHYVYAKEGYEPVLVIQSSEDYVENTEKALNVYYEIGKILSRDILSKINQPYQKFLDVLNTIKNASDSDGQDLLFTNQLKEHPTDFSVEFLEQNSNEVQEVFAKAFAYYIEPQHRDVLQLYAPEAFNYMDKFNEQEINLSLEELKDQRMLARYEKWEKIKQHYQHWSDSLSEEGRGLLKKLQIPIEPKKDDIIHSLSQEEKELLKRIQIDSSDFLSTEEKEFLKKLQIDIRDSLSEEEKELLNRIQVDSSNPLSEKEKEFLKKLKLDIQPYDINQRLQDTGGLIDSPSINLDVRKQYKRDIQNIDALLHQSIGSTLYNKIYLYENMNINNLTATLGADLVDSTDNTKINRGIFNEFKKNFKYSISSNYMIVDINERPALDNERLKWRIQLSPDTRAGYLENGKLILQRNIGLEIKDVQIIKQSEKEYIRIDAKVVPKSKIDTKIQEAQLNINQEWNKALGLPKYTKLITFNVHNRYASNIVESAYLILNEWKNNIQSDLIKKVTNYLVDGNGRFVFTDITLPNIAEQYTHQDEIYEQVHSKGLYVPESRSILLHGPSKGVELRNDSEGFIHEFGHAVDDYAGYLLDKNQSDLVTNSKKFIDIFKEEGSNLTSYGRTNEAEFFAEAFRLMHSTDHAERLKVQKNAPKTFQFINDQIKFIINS
Autofluor counter: counter-screen for toxin protease inhibitors: compound fluorescence. fluorescence intensity (no concentration beside the values). compound autofluorescence counterscreen, microsphere flow cytometry; stronger effect = higher value. AID 624483. 360,000 tested, 3.1% active; in the data active = fluorescence intensity above about 16000; inconclusive = no clear call, values can overlap the other calls
BoNT A protease: BoNT A light chain protease inhibition; AID 588499; 360,000 tested, 0.17% active; multiplex microsphere protease substrate cleavage, flow cytometry; inhibition, % at 10 µM; note: plate controls were buffer without enzyme for full effect and enzyme alone for no effect
Numbers without * were called inactive; ? = inconclusive. The list is not random: actives were taken first. Their share in the collection is about 3.5%. Cut-off read from the data, not from the text of the source, unless noted: active = inhibition above about 30%; inconclusive = no clear call, values can overlap the other calls; inactive = below that.

SMILES	BoNT-F LC inh	Anthrax LF prot	Autofluor counter	BoNT A protease
COc1cccc(NC(=O)N(C)C[C@@H]2OCc3cnnn3CCCC(=O)N([C@@H](C)CO)C[C@H]2C)c1	-4.6	-7.4	4075	-1.0
CCNC(=O)C1(C)CCCN(CCOc2ccc(Cl)cc2)C1 (configuration not stated)	1.6	-4.9	2870	0.1
O=C(c1cccc(Cl)c1Cl)N1CCN(c2ccccn2)CC1	-0.6	-1.8	16331*	?
Cc1ccc2c3c(c(SCC(=O)Nc4nonc4C)nc2c1)CCCC3	-0.6	-2.8	23233*	?
COCC(=O)Nc1nc(-c2ccc(-c3ccccc3)cc2)cs1	-4.1	-7.3	3396	2.8
CCOC(=O)C1=C(C)NC(C)=C(C(=O)OCC)C1/C=C/c1ccccc1OC	-1.6	-0.1	2545	0.3
CCOC(=O)c1sc(=S)n(-c2ccccc2)c1SC	-10.3	-1.2	21506*	-6.1
Cc1ccc(S(=O)(=O)NCC(=O)N2CCCC2)cc1	-1.9	1.7	16845*	?
COc1cc2c(cc1OC)C(c1ccc(-c3ccccc3Cl)o1)=NCC2	6.1	0.4	20487*	7.2
CCn1c(SCc2nc3ccccc3[nH]2)nnc1-c1cccnc1	-4.6	-3.5	24875*	?
CC(C)(C)Nc1nc(C(N)=O)nc(N2CCOCC2)n1	-4.7	-4.4	24325*	-2.1
COc1ccc(-c2cc(C(=O)N3CCCCC3)no2)cc1OC	-1.4	-0.4	23544*	-0.6
c1ccc(-c2nnc3n2N=C(c2ccc4c(c2)OCO4)CS3)nc1	5.6	-0.8	18035*	4.8
CC(C)[N+]1=C2C=CC=CC=C2SC12C([N+](=O)[O-])=CC(=[N+]([O-])[O-])C=C2[N+](=O)[O-] (configuration not stated)	?	-11.6	2794	40.9*
COc1ccc(Nc2nc(N)nc(CSc3nncn3C)n2)cc1	2.1	-3.6	16635*	-0.6
COc1ccc(C(=O)C[N+]2(C)CCOCC2)cc1	45.7*	-52.2	3259	-4.9
Nc1[nH]c(C(=O)c2ccccc2)c(-c2cccnc2)c1C(=O)NCCc1ccc(Cl)cc1Cl	-1.2	6.9	6282	0.1
O=C(CCNc1ccc(F)cc1)c1cccc([N+](=O)[O-])c1	-1.7	-2.2	20472*	?
CCOc1cc(C(=S)N2CCCCC2)ccc1OCC(=O)NCc1ccccc1	4.7	-0.7	22179*	?
C=CCn1c(O)c(C(C)=NCCc2ccccc2)c(=O)[nH]c1=O	14.8	-16.4	15331	14.1
Brc1ccc(-c2nn3c(Cc4ccccc4)nnc3s2)o1	0.9	-0.5	3422	-0.9
Cc1cn([C@H]2C[C@H](O)[C@@H](/C=C/C(=O)NCCN3CCOCC3)O2)c(=O)[nH]c1=O	6.4	-4.6	5826	1.2
CNc1cc(-c2cccc(C(=O)N3CCOCC3)c2)ncn1	-4.3	0.5	3862	0.1
COc1ccc(NC(=O)c2cccc(OC(F)F)c2)cc1Cl	-3.9	-6.5	23117*	?
CC(C(=O)c1ccc(Br)cc1)[n+]1cccc2ccccc21 (configuration not stated)	?	-7.7	16961*	-4.5
SMILES	BoNT-F LC inh	Anthrax LF prot	Autofluor counter	BoNT A protease
COc1ccc(C(=O)Nc2nc3ccccc3[nH]2)cc1OC	-12.3	-2.5	21383*	-4.2
Cc1nc(SCc2nc3c(F)cccc3[nH]2)c2oc3ccccc3c2n1	-1.7	-14.2	2960	-0.9
CC(=O)Oc1ccc(NC(=O)C2CCCCC2)c(C(=O)O)c1	4.2	-3.3	20737*	4.9
Clc1ccc(-n2nnnc2-c2ccccc2)cc1	-8.1	1.5	17854*	?
CC(C)OC(=O)CSc1nnc(-c2ccccn2)n1C	-5.8	-4.3	17273*	-1.3
Cc1oc(-c2ccc(Cl)cc2)nc1CN1CCC(C(=O)NCc2cccs2)CC1	-3.8	1.3	3666	1.4
COc1ccc(Nc2nc(-c3c(C)nc4ncccn34)cs2)cc1	-6.4	-2.4	2506	-1.4
O=C(c1ccc(N2C(=O)c3ccccc3C2=O)cc1)N1CCN(S(=O)(=O)c2ccccc2F)CC1	-2.2	-2.0	3938	-0.2
CC(C)(C)c1ccc(Cn2nnc3c(=O)[nH]c(C4CCN(C(=O)Cc5cccs5)CC4)nc32)cc1	-1.2	0.4	20958*	-1.1
CC(C(N)=O)N1C(=O)c2cccc3cccc1c23 (configuration not stated)	-4.5	-0.6	23424*	0.6
Clc1ccc(OCc2nn3c(C4CCCCC4)nnc3s2)c(Cl)c1	-3.9	-1.0	22251*	-3.4
Cc1onc(-c2ccccc2)c1C(=O)N1CCC(C)(C(=O)O)C1 (configuration not stated)	3.7	0.2	3784	0.1
COc1ccc(C(O)c2nc(-c3cccc4cccnc34)cs2)cc1 (configuration not stated)	0.0	-4.6	3508	-0.2
O=C(CSc1nc2ccccc2c(=O)n1NC(=O)Cc1ccccc1)NCCc1ccccc1	2.7	-2.2	21231*	2.6
O=c1c2c([N+](=O)[O-])cc([N+](=O)[O-])cc2sn1Cc1ccccc1	55.7*	-10.3	3488	49.9*
CN(C)NC(=S)Nc1cccc(Cl)c1	?	-1.2	?	?
CCOc1ccccc1CNC(=O)C1CCN(c2nnc(C)c3c(C)n(-c4ccc(C)cc4)nc23)CC1	11.4	4.1	12373	-1.9
Cc1ccc(Sc2ccc([N+](=O)[O-])cc2[N+](=O)[O-])nc1	-2.3	-2.1	2531	-0.8
CCN(CC)c1ccc(/C=C/C(=O)c2ccc(Br)cc2)cc1	81.2*	42.3*	30707*	61.7*
O=C(CSc1nc2c(c(=O)[nH]1)CCCC2)Nc1ccc(Cl)cc1F	-0.2	-2.9	20550*	0.5
S=C(NCCc1ccccc1)N1Cc2cc(-c3ccccc3)ccc2-n2nncc2C1	5.8	11.5	5567	5.0
COc1ccc2c(C)cc(N3CCCCCC3)nc2c1	-1.1	-2.4	4213	-0.7
Cc1cccc(C)c1NC(=O)CSc1nc2ccccc2c(=O)[nH]1	-1.3	-0.3	22821*	?
COc1ccc(S(=O)(=O)Nc2ccc3c(c2)C(=O)N([C@H](C)CO)C[C@H](C)[C@@H](CN(C)Cc2ccncc2)OCCCC[C@@H](C)O3)cc1	-5.7	-1.4	3568	-0.4
O=C1N(CCCN2C(=O)C3(OCCO3)c3ccccc32)c2ccccc2C12OCCO2	-5.1	0.5	21454*	-5.7
SMILES	BoNT-F LC inh	Anthrax LF prot	Autofluor counter	BoNT A protease
COc1ccc(OC)c(C(O)c2ncc(-c3ccc(C(F)(F)F)cc3)[nH]2)c1 (configuration not stated)	0.3	-1.2	3380	-0.2
CCN(CCNC(=O)C1CCN(Cc2nc(-c3ccc(Cl)cc3)oc2C)CC1)c1ccccc1	-9.2	-4.3	22915*	-5.4
CSc1ccccc1NC(=O)Nc1cccc(Cl)c1C	-3.1	2.3	3467	0.2
COc1cccc(NC(=O)CNC(=O)c2ccc(OC)c(OC)c2)c1	-11.7	-5.6	4182	-1.3
O=C(c1cccc(S(=O)(=O)N2CCCCCC2)c1)N1CCN(c2ccccc2)CC1	-4.4	-2.3	4203	-1.0
CC(=O)C(N=Nc1ccccc1)(Sc1nnc(-c2ccccc2)n1-c1ccccc1)C(C)=O	-2.8	1.4	22141*	-2.4
